From PubChem BioAssay AID2098 (Broad Institute, 2009)
Among all 300,000 compounds or so, about 2,300 (0.77%) were called active. Shown is part of a subset that was picked to be rich in actives. Values without a mark were called inactive.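 The calls were made as follows: active = more than half of replicate wells show activity change below -50%, luminescence cut by over half; inconclusive = some wells, but at most half, below -50%; inactive = no replicate well below -50%.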

Assay: HSF1 inhibitors in luciferase reporter cells, primary screen, cell-based, NIH3T3, luminescence (AID 2098);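 also: luciferase reports HSF-1 transcriptional activity via heat shock element; 0% = median of DMSO wells and -100% = zero luminescence signal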
Details: NIH3T3-HGL HSE-luciferase, MG132-induced, luminescence 8 h; stronger effect = lower value; screened at 7.5 µM (by protocol)

| SMILES | activity change, negative = inhibition |
| --- | --- |
| Cc1ccc(NC(=O)/C(=C/c2ccc([N+](=O)[O-])cc2)NC(=O)c2ccccc2)cc1 | -1.77% |
| Cc1cc(=O)oc2cc(NC(=O)C(C)Oc3ccccc3)ccc12 (stereo not drawn) | 1.47% |
| O=C1CC2(CCCC2)Oc2ccc(Cl)cc21 | -9.81% |
| COc1ccccc1NC(=O)C(C)OC(=O)c1ccc(-n2cnnn2)cc1 (stereo not drawn) | -4.36% |
| Cc1ccc(NC(=O)CC(=O)Nc2ccc(C)cc2)cc1 | 11.5% |
| CN(/N=C/c1ccccc1)C(=S)c1ccccc1 | -0.878% |
| Cc1ccc2nc(SCC(=O)N3CC(C)OC(C)C3)nc(=O)n2c1 (stereo not drawn) | 3.03% |
| COc1ccc(C(=O)NNC(=O)c2cnccn2)cc1[N+](=O)[O-] | -85.3% (active) |
| COCCCNC(=S)N1CCCC(c2nc3cc(C)c(C)cc3[nH]2)C1 (stereo not drawn) | 5.14% |
| CCCCn1c(N)c(N(CC(C)C)C(=O)c2ccc(Br)o2)c(=O)[nH]c1=O | 4.02% |
| O=C(CCl)Nc1ccc(Sc2ccc(NC(=O)CCl)cc2)cc1 | -61.6% (active) |
| COc1ccccc1C(=O)NCCC(=O)NC(C)CCc1ccccc1 (stereo not drawn) | 1.3% |
| CC1CCCCC1NC(=O)c1cc(=O)[nH]c2ccccc12 (stereo not drawn) | -3.75% |
| CN(CC(=O)NCc1cccnc1)S(=O)(=O)c1cc(Cl)ccc1Cl | 1.42% |
| CN(C)S(=O)(=O)c1cccc(NC(=O)Cc2ccsc2)c1 | 5.64% |
| O=S(=O)(NCc1ccccn1)c1ccc(Br)s1 | -3.36% |
| COC(=O)C1=CN(c2ccc(F)c(F)c2)C=C(C(=O)OC)C1c1ccc([N+](=O)[O-])cc1 | -77.3% (active) |
| CSC1=N/C(=C\C=C\c2cccs2)C(=O)S1 | -67.1% (active) |
| CCOc1ccc(NS(=O)(=O)c2ccc(C(=O)NC3CCN(Cc4ccccc4)CC3)cc2)cc1 | -0.719% |
| Cc1cccc(C2=N/C(=C/c3cccs3)C(=O)O2)c1 | -10.1% |

| SMILES | activity change, negative = inhibition |
| --- | --- |
| O=C(COC(=O)Cc1ccccc1F)NNC(=O)c1ccc(Cl)cc1 | -1.7% |
| CCOC(=O)N1CCN(C(=O)CSc2nc(=O)n3cccc(C)c3n2)CC1 | -2.47% |
| Cc1ccc(N2CC(C(=O)N3CCC4(CC3)CC(=O)c3ccccc3O4)CC2=O)cc1C (stereo not drawn) | -2.92% |
| CCCCn1c(N)c(N(CC)C(=O)c2ccc(N(C)S(=O)(=O)c3ccc(C)cc3)cc2)c(=O)[nH]c1=O | -4.56% |
| O=C(NCCCn1ccnc1)C(=O)NCC1OCCN1S(=O)(=O)c1cc(F)ccc1F (stereo not drawn) | -87.4% (active) |
| O=C(CSc1ncccn1)NCCc1ccccc1 | -68.6% (active) |
| COc1ccc(C(=O)Nc2ccccc2C(=O)N/N=C/c2ccc(O)c(OC)c2)cc1 | -88.5% (active) |
| O=C(Nc1ccnn1C1CCN(Cc2cccc(OCCO)c2)CC1)C1CCCC1 | -3.05% |
| CCCNC(=O)CCn1cc(-c2ccc(OC)cc2)nc1CCN | -7.76% |
| O=C(COC(=O)c1ccc(S(=O)(=O)Nc2ccccc2)cc1)NCC1CCCO1 (stereo not drawn) | -11.9% |
| CC1CC(C)(C)CC2(C1)NC(=O)N(CC(=O)Nc1nccs1)C2=O (stereo not drawn) | 0.525% |
| CC(C)(C)Oc1ccccc1Nc1nc(NCCO)nc(N2CCCC2)n1 | -2.91% |
| CCOC(=O)c1cccnc1NC(=O)c1ccncc1 | -52.6% (active) |
| CC(C)C(=O)N1c2ccccc2NC2=C(C(=O)CCC2)C1c1ccc(N(C)C)cc1 (stereo not drawn) | -60.9% (active) |
| O=C(NCCS(=O)(=O)NCc1ccc(Cl)cc1)c1ccccc1 | 2.35% |
| O=C(COc1ccccc1)Nc1cc2c3c(c1)CC(=O)N3CCC2 | 2.82% |
| COc1ccc(Cl)cc1C=CC=Nc1ccc(S(N)(=O)=O)cc1 | -18.4% |
| Cc1ccc(S(=O)(=O)N(Cc2cccc([N+](=O)[O-])c2)C(=O)N2CCN(C)CC2)cc1 | -0.764% |
| C/C(=N\NC(=O)CC(C)C)c1c(C(F)(F)F)[nH]n(-c2nc3ccccc3s2)c1=O | -6.15% |
| CC1CCN(CC(=O)Nc2nccs2)CC1 | -53.5% (active) |

| SMILES | activity change, negative = inhibition |
| --- | --- |
| COc1ccc(/C=N/NC(=O)Nc2ccc3nsnc3c2)c(OC)c1 | 15.1% |
| CS(=O)(=O)c1ccc(Cl)c(NC(=O)COC(=O)c2ncc(Cl)c(Cl)c2Cl)c1 | 0.97% |
| Cc1cccc(N=C2NN=C(c3c[nH]c4ccccc34)CS2)c1 | 14.3% |
| Cc1cc(C(=O)COC(=O)C2CC2)c(C)n1-c1ccc(F)cc1 | -71.9% (active) |
| CCOc1cccc(-n2nnnc2-c2ccc(OC)cc2)c1 | -2.61% |
| Cc1ccc(S(=O)(=O)CC(=O)Nc2nnc(C)s2)cc1 | -2.63% |
| Cc1ccc(OCC(=O)c2cc(C)n(Cc3ccco3)c2C)c([N+](=O)[O-])n1 | -39.8% |
| COc1ccc(C2=NN(C(=O)CSc3nc(=O)n4ccc(C)cc4n3)C(c3ccc(C)cc3)C2)cc1 (stereo not drawn) | 11.2% |
| COc1ccc(Sc2nc(-c3ccccc3)ncc2OC)cc1 | -4.54% |
| COC(=O)CCNc1ccc2c(c1)OCCO2 | -72.6% (active) |
| CC(Oc1ccc(F)cc1)C(=O)Nc1ccccc1C(=O)NC1CC1 (stereo not drawn) | 5.48% |
| CCc1ccc(NC(=O)CC2C(=O)NCCN2C(=S)Nc2ccccc2)cc1 (stereo not drawn) | -1.21% |
| CN(C)S(=O)(=O)c1ccc(N2CCCC2)c(C(=O)Nc2ccc(Br)cc2F)c1 | 0.082% |
| CSc1ccc(S(=O)(=O)NCC(=O)OCC(=O)NC2(C#N)CCCCC2)cc1[N+](=O)[O-] | 4.69% |
| Cc1cc2ccccc2n1CCC(=O)O | -0.843% |
| Cc1ccc(C)c(N2CCN(C(=O)CCCCn3c(=O)[nH]c4ccccc4c3=O)CC2)c1 | 1.8% |
| O=C(CN1CCOCC1)Nc1cccc([N+](=O)[O-])c1 | 6.69% |
| Cc1ccc(NC(=O)CN(C)C(=O)c2ccc(Br)o2)cc1 | 0.545% |
